The values that follow come from the supplement of paper PMC10849652.

Of roughly 7,900 targets only a part is listed; those with a hit were picked by preference. About 0.6% of all pairs of compound and target were hits.

Sequence of UniProt P51956 (P51956 whole entry, looked up): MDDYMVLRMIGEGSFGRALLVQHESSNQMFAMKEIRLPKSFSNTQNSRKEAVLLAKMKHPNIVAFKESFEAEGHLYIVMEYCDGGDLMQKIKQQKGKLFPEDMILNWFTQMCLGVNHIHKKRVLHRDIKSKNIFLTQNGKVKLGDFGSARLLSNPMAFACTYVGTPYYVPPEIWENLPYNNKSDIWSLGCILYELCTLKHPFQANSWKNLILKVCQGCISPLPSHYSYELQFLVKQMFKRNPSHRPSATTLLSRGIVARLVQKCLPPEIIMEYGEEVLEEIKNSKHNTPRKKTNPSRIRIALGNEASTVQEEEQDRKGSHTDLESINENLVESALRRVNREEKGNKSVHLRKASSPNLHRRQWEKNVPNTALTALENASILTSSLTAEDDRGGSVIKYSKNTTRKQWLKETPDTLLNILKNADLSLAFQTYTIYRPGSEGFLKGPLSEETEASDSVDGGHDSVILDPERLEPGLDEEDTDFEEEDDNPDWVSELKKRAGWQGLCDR
Sequence of UniProt P03886 (P03886 whole entry, looked up): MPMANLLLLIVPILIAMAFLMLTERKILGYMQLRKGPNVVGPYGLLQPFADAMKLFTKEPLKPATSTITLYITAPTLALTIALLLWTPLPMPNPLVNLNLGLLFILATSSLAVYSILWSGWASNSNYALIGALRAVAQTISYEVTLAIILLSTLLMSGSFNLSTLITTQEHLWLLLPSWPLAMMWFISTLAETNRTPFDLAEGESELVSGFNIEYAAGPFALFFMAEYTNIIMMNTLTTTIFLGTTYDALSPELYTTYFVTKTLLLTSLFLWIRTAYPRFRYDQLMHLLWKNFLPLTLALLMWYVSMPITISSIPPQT
Sequence of UniProt Q9Y5B8 (Q9Y5B8 whole entry, looked up): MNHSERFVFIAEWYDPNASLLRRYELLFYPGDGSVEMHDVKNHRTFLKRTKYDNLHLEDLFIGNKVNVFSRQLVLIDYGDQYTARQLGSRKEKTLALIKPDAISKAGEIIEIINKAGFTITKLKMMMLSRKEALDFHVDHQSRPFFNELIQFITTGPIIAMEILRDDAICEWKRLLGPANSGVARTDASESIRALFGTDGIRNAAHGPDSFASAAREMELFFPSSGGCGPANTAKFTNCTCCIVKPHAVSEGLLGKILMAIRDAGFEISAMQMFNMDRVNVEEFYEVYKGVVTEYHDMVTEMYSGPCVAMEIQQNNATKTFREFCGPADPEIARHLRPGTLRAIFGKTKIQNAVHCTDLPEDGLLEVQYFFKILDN
Sequence of UniProt O43913 (O43913 whole entry, looked up): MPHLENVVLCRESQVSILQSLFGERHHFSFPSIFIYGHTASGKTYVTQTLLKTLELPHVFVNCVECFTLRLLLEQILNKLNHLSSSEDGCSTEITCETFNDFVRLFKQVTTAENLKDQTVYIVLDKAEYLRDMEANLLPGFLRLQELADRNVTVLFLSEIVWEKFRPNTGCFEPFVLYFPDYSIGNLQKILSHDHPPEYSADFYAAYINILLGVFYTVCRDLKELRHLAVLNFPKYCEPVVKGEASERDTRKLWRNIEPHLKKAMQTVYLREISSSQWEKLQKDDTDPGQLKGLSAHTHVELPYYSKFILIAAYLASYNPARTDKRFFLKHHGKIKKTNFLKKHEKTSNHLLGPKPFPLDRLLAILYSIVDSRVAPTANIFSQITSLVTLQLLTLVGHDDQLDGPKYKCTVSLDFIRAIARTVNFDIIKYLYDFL
Sequence of UniProt Q69YL0 (Q69YL0 whole entry, looked up): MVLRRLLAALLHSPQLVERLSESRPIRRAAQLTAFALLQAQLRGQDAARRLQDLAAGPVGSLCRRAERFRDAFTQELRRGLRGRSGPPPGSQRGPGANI
Sequence of UniProt O60361 (O60361 whole entry, looked up): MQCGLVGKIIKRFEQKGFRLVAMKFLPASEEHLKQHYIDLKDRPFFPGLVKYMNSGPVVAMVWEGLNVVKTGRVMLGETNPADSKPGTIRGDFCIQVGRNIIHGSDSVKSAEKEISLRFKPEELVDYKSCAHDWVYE
Sequence of UniProt Q8NI08 (Q8NI08 whole entry, looked up): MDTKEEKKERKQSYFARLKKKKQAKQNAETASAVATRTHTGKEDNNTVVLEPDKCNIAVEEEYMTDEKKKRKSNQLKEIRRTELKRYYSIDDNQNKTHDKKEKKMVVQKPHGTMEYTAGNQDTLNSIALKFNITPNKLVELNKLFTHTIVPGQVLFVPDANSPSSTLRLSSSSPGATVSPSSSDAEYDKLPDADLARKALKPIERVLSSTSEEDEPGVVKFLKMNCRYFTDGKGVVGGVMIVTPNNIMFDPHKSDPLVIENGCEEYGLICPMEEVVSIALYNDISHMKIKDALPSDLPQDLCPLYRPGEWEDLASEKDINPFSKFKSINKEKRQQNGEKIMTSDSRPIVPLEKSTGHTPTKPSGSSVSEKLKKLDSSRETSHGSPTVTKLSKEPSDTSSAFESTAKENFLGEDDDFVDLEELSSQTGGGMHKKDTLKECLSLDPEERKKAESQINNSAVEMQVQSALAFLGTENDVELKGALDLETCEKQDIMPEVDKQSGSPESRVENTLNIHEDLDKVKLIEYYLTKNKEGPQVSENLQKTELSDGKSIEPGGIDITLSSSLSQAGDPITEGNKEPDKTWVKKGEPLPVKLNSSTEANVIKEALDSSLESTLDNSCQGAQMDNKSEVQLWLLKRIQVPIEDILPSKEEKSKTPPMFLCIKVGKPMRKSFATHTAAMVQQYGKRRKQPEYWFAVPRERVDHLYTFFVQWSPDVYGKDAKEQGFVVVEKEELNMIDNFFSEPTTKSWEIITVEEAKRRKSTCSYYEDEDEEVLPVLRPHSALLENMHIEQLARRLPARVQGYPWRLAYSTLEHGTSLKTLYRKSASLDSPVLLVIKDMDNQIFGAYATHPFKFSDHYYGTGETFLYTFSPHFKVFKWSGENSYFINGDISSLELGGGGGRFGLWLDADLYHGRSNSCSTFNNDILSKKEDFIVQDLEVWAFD
Sequence of UniProt Q9Y2X3 (Q9Y2X3 whole entry, looked up): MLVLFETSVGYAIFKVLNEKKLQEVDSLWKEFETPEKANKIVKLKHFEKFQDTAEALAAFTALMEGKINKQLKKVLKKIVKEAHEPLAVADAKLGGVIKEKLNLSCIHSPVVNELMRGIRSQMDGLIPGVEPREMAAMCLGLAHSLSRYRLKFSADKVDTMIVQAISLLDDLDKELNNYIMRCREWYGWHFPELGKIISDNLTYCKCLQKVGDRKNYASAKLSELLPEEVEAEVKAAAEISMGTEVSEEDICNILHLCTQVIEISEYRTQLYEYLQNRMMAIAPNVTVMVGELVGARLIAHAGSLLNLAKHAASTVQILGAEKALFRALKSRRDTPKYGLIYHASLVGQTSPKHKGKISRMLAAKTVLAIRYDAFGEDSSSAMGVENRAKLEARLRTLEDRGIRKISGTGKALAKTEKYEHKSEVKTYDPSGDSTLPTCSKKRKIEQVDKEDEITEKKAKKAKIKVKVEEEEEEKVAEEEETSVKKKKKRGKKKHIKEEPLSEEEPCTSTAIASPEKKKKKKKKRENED
Sequence of UniProt O75607 (O75607 whole entry, looked up): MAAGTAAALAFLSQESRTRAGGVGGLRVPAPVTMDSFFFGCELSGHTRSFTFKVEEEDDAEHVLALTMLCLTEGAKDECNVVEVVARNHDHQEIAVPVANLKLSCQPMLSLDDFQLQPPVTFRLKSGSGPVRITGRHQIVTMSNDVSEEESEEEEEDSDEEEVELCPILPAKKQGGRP
Sequence of UniProt P25208 (P25208 whole entry, looked up): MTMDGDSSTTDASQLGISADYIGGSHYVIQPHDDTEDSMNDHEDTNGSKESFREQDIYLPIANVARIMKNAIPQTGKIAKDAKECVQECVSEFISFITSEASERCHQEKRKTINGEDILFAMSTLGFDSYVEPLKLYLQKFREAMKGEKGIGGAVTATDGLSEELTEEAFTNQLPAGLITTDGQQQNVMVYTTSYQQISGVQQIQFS
Sequence of UniProt Q9UH92 (Q9UH92 whole entry, looked up): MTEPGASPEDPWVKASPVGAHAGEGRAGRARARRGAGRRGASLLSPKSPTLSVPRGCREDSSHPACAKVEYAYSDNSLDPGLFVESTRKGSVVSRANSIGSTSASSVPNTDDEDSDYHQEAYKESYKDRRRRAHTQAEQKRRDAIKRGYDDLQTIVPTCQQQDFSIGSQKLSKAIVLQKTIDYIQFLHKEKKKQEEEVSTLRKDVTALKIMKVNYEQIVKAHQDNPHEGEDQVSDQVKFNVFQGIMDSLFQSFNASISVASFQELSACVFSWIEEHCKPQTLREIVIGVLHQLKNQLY
Sequence of UniProt Q9Y605 (Q9Y605 whole entry, looked up): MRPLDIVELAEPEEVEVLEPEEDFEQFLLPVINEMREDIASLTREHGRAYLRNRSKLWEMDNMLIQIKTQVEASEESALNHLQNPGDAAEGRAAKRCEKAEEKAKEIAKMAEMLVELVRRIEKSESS
Sequence of UniProt Q9BSU3 (Q9BSU3 whole entry, looked up): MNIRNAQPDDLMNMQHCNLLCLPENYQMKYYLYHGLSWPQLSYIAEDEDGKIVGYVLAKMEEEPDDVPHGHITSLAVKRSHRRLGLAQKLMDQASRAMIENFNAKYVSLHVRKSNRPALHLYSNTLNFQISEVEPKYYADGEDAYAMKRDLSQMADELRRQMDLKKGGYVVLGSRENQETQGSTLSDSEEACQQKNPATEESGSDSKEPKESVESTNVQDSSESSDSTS
Sequence of UniProt Q8WUY8 (Q8WUY8 whole entry, looked up): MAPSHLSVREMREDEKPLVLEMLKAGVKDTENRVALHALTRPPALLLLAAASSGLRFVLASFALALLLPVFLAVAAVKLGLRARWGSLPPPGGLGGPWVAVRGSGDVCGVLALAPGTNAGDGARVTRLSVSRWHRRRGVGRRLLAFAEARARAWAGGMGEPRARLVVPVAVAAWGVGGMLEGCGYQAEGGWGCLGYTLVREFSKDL
Sequence of UniProt Q9BT67 (Q9BT67 whole entry, looked up): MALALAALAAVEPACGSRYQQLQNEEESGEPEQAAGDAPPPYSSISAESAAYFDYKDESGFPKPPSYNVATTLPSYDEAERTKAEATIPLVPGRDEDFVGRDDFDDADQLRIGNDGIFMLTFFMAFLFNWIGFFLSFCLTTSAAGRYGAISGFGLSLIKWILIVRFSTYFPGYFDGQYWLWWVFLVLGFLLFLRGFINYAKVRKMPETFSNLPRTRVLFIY

Compound in one experiment: CC[C@@H]1C(=O)N(C)c2cnc(Nc3ccc(C(=O)NC4CCN(C)CC4)cc3OC)nc2N1C1CCCC1
Description: log2 fold change, soluble protein after heating vs DMSO (PISA); higher = thermal stabilisation; K562 cells, 10 uM, 30 min; active = over 0.2 and 3.5 SD of the protein, either way, in both replicates (recomputed). The gist of the method:
(§1)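 Quantification of soluble protein used TMTpro 16plex LC-MS/MS, with channel sums equalised. Samples were the supernatant after 21,000xg for 90 min of pooled aliquots from K562 cells (2×10^6 cells/mL) treated with 10 μM compound for 30 min, heated for 3 min over 48°C-58°C, and extracted in PBS with 0.5% NP-40 at 4°C. Values, from duplicates, describe thermal stability against control samples on a log2 fold-change scale.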
As for NFYB (UniProt P25208), the log2 fold change is 0.008 (inactive).
Same read-out and setting: the result for NME7 (UniProt Q9Y5B8) reads -0.014 (inactive); that for NPM3 (UniProt O75607), 0.065 (inactive).
As for NME2P1 (UniProt O60361), the log2 fold change was 0.117 (inactive).
On the same count and under the same terms, the result for MON1A (UniProt Q86VX9) reads -0.11 (inactive); that for NCOA7 (UniProt Q8NI08), -0.035 (inactive).
Still for that read-out and setting: in the case of NAT14 (UniProt Q8WUY8) it was -0.192 (inactive); in that of NDFIP1 (UniProt Q9BT67), 0.211 (inactive).
Turning to PACS1 (UniProt Q6VY07), the log2 fold change was 0 (inactive).
Regarding NPC1 (UniProt O15118), the log2 fold change is -0.016 (inactive).
Regarding MRPS21 (UniProt P82921), the log2 fold change is 0.062 (inactive).
On the same count and under the same terms, in the case of MRPS16 (UniProt Q9Y3D3) it was 0.012 (inactive); in that of NOP58 (UniProt Q9Y2X3), 0.095 (inactive).
With MYLK (UniProt Q15746), the log2 fold change is -0.015 (inactive).
Same read-out and setting: the result for MLX (UniProt Q9UH92) reads 0.047 (inactive); that for OSBPL3 (UniProt Q9H4L5), 0.136 (inactive).
Same read-out and setting: the result for OPHN1 (UniProt O60890) reads 0.036 (inactive).
For the target MTHFD1, A0A384N5Y3, the log2 fold change is -0.152 (inactive).
The same measure, in the same setting: in the case of NAA11 (UniProt Q9BSU3) it was -0.013 (inactive); in that of MYSM1 (UniProt Q5VVJ2), -0.17 (inactive); in that of NECTIN2 isoform 2 (UniProt Q92692), 0.175 (inactive).
On the same count and under the same terms, in the case of MRPL46 (UniProt Q9H2W6) it was 0.209 (inactive); in that of MRPS33 (UniProt Q9Y291), 0.016 (inactive).
On the same count and under the same terms, in the case of MT-ND1 (UniProt P03886) it was -0.157 (inactive).
Turning to NCBP2AS2 (UniProt Q69YL0), the log2 fold change was -0.255 (inactive).
Same read-out and setting: in the case of MRPS26 (UniProt Q9BYN8) it was 0.011 (inactive); in that of MRFAP1 (UniProt Q9Y605), -0.107 (inactive).
Still for that read-out and setting: the result for ORC5 (UniProt O43913) reads -0.196 (inactive); that for NEK3 (UniProt P51956), -0.046 (inactive).

Compound in the next experiment: CC[C@@H]1C(=O)N(C)c2cnc(Nc3ccc(C(=O)N[C@H]4CC[C@H](N5CCN(CC6CC6)CC5)CC4)cc3OC)nc2N1C(C)C [volasertib]
The experiment is described as above. The gist of the method: as §1
As for NFYB (UniProt P25208), the log2 fold change is 0.019 (inactive).
As to NME7 (UniProt Q9Y5B8), the log2 fold change was -0.358 (active).
As to MPHOSPH8 isoform 2 (UniProt Q99549), the log2 fold change was 0.012 (inactive).
As to NPM3 (UniProt O75607), the log2 fold change is 0.124 (inactive).
Still for that read-out and setting: in the case of MTFR1L (UniProt Q9H019) it was -0.586 (active); in that of NA, A0A2R8Y3M9, -0.134 (inactive); in that of NME2P1 (UniProt O60361), 0.03 (inactive).
In the case of MON1A (UniProt Q86VX9), the log2 fold change is -0.012 (inactive).
The same measure, in the same setting: the result for NCOA7 (UniProt Q8NI08) reads -0.287 (active); that for NCK1 (UniProt P16333), -0.306 (inactive).
For PAFAH2 (UniProt Q99487), the log2 fold change is -0.058 (inactive).
Same read-out and setting: in the case of NAT14 (UniProt Q8WUY8) it was -0.261 (inactive); in that of NUMBL (UniProt Q9Y6R0), 0.019 (inactive); in that of NA isoform 3 (UniProt Q4G0T1), -0.051 (inactive).
On the same count and under the same terms, the result for PACS1 (UniProt Q6VY07) reads -0.03 (inactive); that for NPC1 (UniProt O15118), -0.072 (inactive); that for MRPS21 (UniProt P82921), -0.008 (inactive).
The same measure, in the same setting: in the case of MRPS16 (UniProt Q9Y3D3) it was -0.088 (inactive); in that of NOP58 (UniProt Q9Y2X3), -0.066 (inactive).
MYLK (UniProt Q15746): the log2 fold change was -0.148 (inactive).
The same measure, in the same setting: in the case of MLX (UniProt Q9UH92) it was -0.734 (active); in that of OSBPL3 (UniProt Q9H4L5), 0.621 (inactive); in that of MTHFD1, A0A384N5Y3, -0.011 (inactive).
Still for that read-out and setting: in the case of NAA11 (UniProt Q9BSU3) it was -0.041 (inactive); in that of MRPL46 (UniProt Q9H2W6), 0.302 (inactive); in that of MRPS33 (UniProt Q9Y291), 0.025 (inactive).
On the same count and under the same terms, the result for MT-ND1 (UniProt P03886) reads 0.147 (inactive); that for NCBP2AS2 (UniProt Q69YL0), -0.193 (inactive).
In the case of NCOA5 (UniProt Q9HCD5), the log2 fold change is 0.072 (inactive).
On the same count and under the same terms, the result for MRPS26 (UniProt Q9BYN8) reads -0.094 (inactive); that for MRFAP1 (UniProt Q9Y605), -0.386 (inactive); that for ORC5 (UniProt O43913), -0.42 (inactive).
Same read-out and setting: in the case of NEK3 (UniProt P51956) it was -0.162 (inactive).
